Experimental findings from PubChem BioAssay AID2685 (National Center for Advancing Translational Sciences (NCATS), 2010) are described below.

Each structure is given as a SMILES string. Among all 320,000 compounds or so, about 2,100 (0.66%) were called active. Not shown: some 53% with an inconclusive outcome. This is one part of a sample in which actives are shown more often than they occur. The call rests on the fitted dose curve; in most records, active means well fitted inhibition curve with a large enough effect in the signal ratio, with a control signal flat (not every such curve was filed as active); inconclusive means small, poorly fitted or top-dose-only effect, or effect the other way, or a change in a side signal; inactive means flat fitted curve, though single readings scatter; the % refers to the signal ratio.
Potency means the concentration at half of the fitted maximal effect.

The nature of the experiment: qHTS Assay for Lipid Storage Modulators in Drosophila S3 Cells.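 On cell number change: cells counted by Cell Tracker Red CMTPX staining in the red channel.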 On lipid storage change, negative = inhibition: on the % scale 0 is the no-effect control and ±100 the full control effect. The note with it: BODIPY lipid droplet fluorescence, 18-24 h, cells fed with added oleic acid; cell number change: measured here: cell count max response; series mostly up to 46.1 µM; lipid storage change, negative = inhibition: at the top concentration. An excerpt: NIH Molecular Libraries Probe Production Centers Network [MLPCN] NIH Chemical Genomics Center [NCGC] MLPCN Grant: 1 R03 MH085686-01 Assay Submitter (PI): Beller, Mathias; Max-Planck-Institut fur Biophysikalische Chemie NCGC Assay Overview: Storing lipids as a reservoir for energy or the anabolism of elementary metabolites is a common feature of probably all cells and is conserved from bacteria to humans. The universal cellular lipid storage organelle is the so-called lipid storage droplet (LD). Although ubiquitous, LDs share a simple structure composed of a hydrophobic core that harbors the storage lipids, which is shielded by a droplet-specific phospholipid monolayer to which proteins are attached. The current model of LD biogenesis involves an incorporation of the lipid core into the membrane leaflets of the endoplasmic reticulum (ER) followed by a subsequent budding-like maturation of a LD, which ultimately pinches off. Once released, LD volume can increase by localized lipogenesis or fusion of existing droplet. Storage lipids are re-mobilized enzymatically by lipase activity. Lipase regulation in the adipocyte is heavily studied and involves multiple components including catecholamine signaling, the LD-associated proteins Perilipin and comparative gene identification (CGI-58) and at least two lipases named hormone sensitive lipase (HSL) and adipocyte triglyceride lipase (ATGL). LD regulation outside of the adipocyte is poorly understood and only few components are known. However, there is an urgent need to learn more about ectopic fat depots as mislocalized storage of lipids, for example in the liver or muscle, is an eminent health problem associated with insulin resistance or the metabolic syndrome. We developed a laser-scanning cytometer assay to enable 1,536-well screening and combined the results of the small molecules screen with an RNAi database based on lipid storage.
Triacsin C (Sigma-Aldrich T-4540), an inhibitor of long-chain fatty acyl CoA synthetase that blocks synthesis of triglycerides, was used as a positive control for lipid under-storage. A total of 23 nL of compound solution of different concentrations were transferred to the assay plates using a Kalypsys pin tool equipped with a 1,536-pin array containing 10-nL slotted pins (FP1S10, 0.457-mm diameter, 50.8 mm long; V&P Scientific). One microliter of oleic acid (400 uM) was added, and the plate was lidded with stainless steel rubber gasket lined lids containing pinholes. […] Fluorescence was detected by excitation of the fluorophores with a 488-nm laser on an Acumen Explorer (TTP Lab Tech). The total intensity in channel 2 (500-530 nm) reflected lipid droplet accumulation. Cells were detected using channel 3 (575-640 nm) with 5-um width and 100-um depth filters. The ratio of the number of objects in PMT channel 2 over the number of objects in PMT channel 3 was also calculated. Percent activity was computed relative to an internal control (100% inhibited lipid droplet deposition due to the presence of 20 uM Triacsin C), which was added to 32 wells/plate.
In the case of `CCCn1c(=N)n(CC(=O)OCC)c2ccccc21`, the “lipid storage change, negative = inhibition” value was 10.3% (inactive) and the cell number change was 13.2%.
For `CC(C)c1nnc(SCC(=O)N2CCOCC2)n1C`, the “lipid storage change, negative = inhibition” value was -0.0362% (inactive) and the cell number change was 3.98%.
For `CCCCC(=O)Nc1cccc(-c2nc3ncccc3o2)c1`, in that order: 18.9% (inactive) and 0.0678%.
The like results for `O=C(NCCCN1CCOCC1)c1sc2cc(Cl)ccc2c1Cl` were, in that order, 28.1% (inactive) and 0.814%.
Take `FC(F)(F)c1cc(C(F)(F)F)c2ccc(N3CCN(c4ncccn4)CC3)nc2n1`: the “lipid storage change, negative = inhibition” value was 15.1% (inactive) and the cell number change was determined as 9.76%.
For `CC(=O)Nc1ccc(OCCCNC(=O)c2c(-c3ccccc3)noc2C)cc1`, the “lipid storage change, negative = inhibition” value was -5.94% (inactive) and the cell number change amounted to -3.99%.
For `O=C(Nc1ccccc1)c1ccc(CN2CCc3ccccc3C2)cc1`, the “lipid storage change, negative = inhibition” value was -0.669% (inactive) and the cell number change was found to be 7.26%.
For `O=C(CSc1nc2ccccc2c(=O)[nH]1)Nc1ccc(S(=O)(=O)N2CCCC2)cc1`, in that order: 27.6% (inactive) and -0.593%.
For `COC(=O)c1cc(C(=O)N2CCc3ccccc32)cc([N+](=O)[O-])c1`, in that order: 8.69% (inactive) and 3.51%.
As for `CCOc1ccccc1N=NC1C(=O)N(C(N)=S)N=C1C` (configuration not stated), the molecule was classed as inactive and the cell number change was -0.35%.
For `COC(=O)c1cc(OC)c(OC)cc1NC(=S)N1CCN(c2ccccn2)CC1`, in that order: “inactive” and -13.1%.
In the case of `CC1(C)C([N+](=O)[O-])C(c2ccc(F)cc2)NC(c2ccc(F)cc2)C1[N+](=O)[O-]` (configuration not stated), the “lipid storage change, negative = inhibition” value was 9.03% (inactive) and the cell number change was 2.48%.
The like results for `Cc1ccc(N2CCN(S(=O)(=O)N3CCCCC3)CC2)c(C)c1` were, in that order, -0.445% (inactive) and 18.1%.
In the case of `Cc1cc(F)c(F)c(C(=O)NC2CC2)c1Cl`, the Potency is 9.2 µM (active).
In the case of `Cc1nn(Cc2ccc(Cl)cc2)c(C)c1NC(=O)C1CC=CCC1C(=O)O` (configuration not stated), the “lipid storage change, negative = inhibition” value was -8.85% (inactive) and the cell number change is 2.56%.
In the case of `CCCCn1c(=O)[nH]c(=O)c2c1nc(-c1ccc(OCC)cc1)n2CC`, the “lipid storage change, negative = inhibition” value was 13.4% (inactive) and the cell number change stood at -8.47%.
As for `NS(=O)(=O)c1ccc(CNC(=O)/C=C/c2ccccc2)cc1`, the “lipid storage change, negative = inhibition” value was -14.1% (inactive) and the cell number change was 2.48%.
As for `Cc1ccc(C(CNC(=O)Nc2cccc(C)c2)N2CCN(C)CC2)cc1` (configuration not stated), the “lipid storage change, negative = inhibition” value was -6.58% (inactive) and the cell number change was -5.52%.
For `CC(=C\c1ccccc1)/C=C1/SC(=S)N(CCC(=O)O)C1=O`, in that order: -4.15% (inactive) and 5.93%.
For the molecule `COc1ccc(NC(=O)N2CCCC(CNS(=O)(=O)c3cccs3)C2)c(C)c1` (configuration not stated), the “lipid storage change, negative = inhibition” value is 12.7% (inactive) and the cell number change was determined as -5.03%.
The like results for `O=C(O)c1ccc(NC2=C(N3CCOCC3)C(=O)c3ccccc3C2=O)cc1` were, in that order, -9.76% (inactive) and -2.96%.
The like results for `CCOC(=O)N1CCN(Cc2nnc(-c3ccccc3C)o2)CC1` were, in that order, 7.17% (inactive) and 3.5%.
For `O=C1NCCN(Cc2ccc(Cl)c(F)c2)C1CC(=O)N1CCCCO1` (configuration not stated), in that order: 7.12% (inactive) and 5.73%.
For `COc1ccc(CN2CC(C(=O)NCC3CCCO3)CC2=O)cc1` (configuration not stated), the “lipid storage change, negative = inhibition” value is 0.667% (inactive) and the cell number change stood at 14%.
On to `COc1ccccc1-c1nnc(C2CCN(S(=O)(=O)c3ccccc3[N+](=O)[O-])CC2)o1`, for which the “lipid storage change, negative = inhibition” value was -28.1% (inactive).
With `O=C(CCCO)c1ccc2c(c1)OCCO2`, the Potency is 18.4 µM (active) and the cell number change was -5.61%.
The like results for `Cc1ccc(CNC(=O)CSc2nccn(-c3ccc(C)c(F)c3)c2=O)cc1` were, in that order, 14.6 µM (active) and -20%.
With `Cc1ccc(-n2c(C)cc(/C=N/NC(=O)c3ccncc3)c2C)c(C)c1`, the Potency is 18.4 µM (active) and the cell number change was -26.9%.
For `O=C(OCCc1cc2ccccc2c(=O)o1)c1cccc(Br)c1`, in that order: 0.13 µM (active) and -23.3%.
Turning to `Cc1cc(C(=O)Nc2cccc(NC(=O)c3ccco3)c2)ccc1[N+](=O)[O-]`, the Potency was 1.84 µM (active) and the cell number change amounted to -29.7%.
Take `O=C(Nc1nncs1)c1ccccc1Br`: the Potency was 32.6 µM (active) and the cell number change was 9.55%.
As for `CCOC(=O)C1(C)NC(c2cccc(C)c2)C2C(=O)N(c3ccccc3)C(=O)C21` (configuration not stated), the “lipid storage change, negative = inhibition” value was 7.92% (inactive) and the cell number change was 1.72%.
Take `CC(=O)N1N=C(c2cccc(NS(=O)(=O)c3ccc(C)cc3)c2)CC1c1ccco1` (configuration not stated): the result was inactive and the cell number change was -6.11%.
Take `O=C(Nc1ccccc1Cl)Nc1ccccc1Cl`: the “lipid storage change, negative = inhibition” value was -9.54% (inactive) and the cell number change came out at -0.979%.
For `COC(=O)C(C)n1nc(C)n(-c2ccc(C)cc2)c1=O` (configuration not stated), in that order: -18.3% (inactive) and -11.2%.
As for `CC(=O)Oc1ccc2nc(-c3cccs3)oc(=O)c2c1`, the “lipid storage change, negative = inhibition” value was 13% (inactive) and the cell number change stood at -22.5%.
Consider `CCCn1c(=O)c2sccc2n2c(CCCC(=O)NCC3CCCO3)nnc12` (configuration not stated), for which the Potency was 20.6 µM (active) and the cell number change is -21.7%.
On to `Cc1cc(NC(=O)c2ccco2)ccc1NC(=O)c1ccco1`, for which the molecule was classed as inactive and the cell number change was determined as 11.3%.
Take `Clc1ccc(-n2ncc3c(NCc4cccnc4)ncnc32)cc1Cl`: the Potency is 13 µM (active) and the cell number change turned out to be -22.6%.
Take `Cc1ccccc1NC(=S)NC(C)CCc1ccccc1` (configuration not stated): the “lipid storage change, negative = inhibition” value was -12% (inactive) and the cell number change is -4.86%.
For the molecule `c1ccc(-n2cc(CN3CCC(N4CCOCC4)CC3)c(-c3ccc4c(c3)OCO4)n2)cc1`, the “lipid storage change, negative = inhibition” value was 13.6% (inactive) and the cell number change is 13.9%.
On to `CCOc1ccc(CCNC(=O)c2cc(C)on2)cc1OCC`, for which the “lipid storage change, negative = inhibition” value is 14.1% (inactive) and the cell number change was 4.47%.
The like results for `Cc1cccc(C)c1OCc1nnc(SCC(=O)Nc2ccccc2F)o1` were, in that order, 29.6% (inactive) and -7.4%.
The like results for `CCOC(=O)c1cccc(NS(=O)(=O)Cc2ccccc2)c1` were, in that order, -7.72% (inactive) and -5.1%.
For `CCOC(=O)CC1(c2ccccc2)CCOC(C)(C)C1` (configuration not stated), in that order: -20% (inactive) and 5.31%.
Turning to `Cc1ccc(S(=O)(=O)CCc2nc3ccccc3s2)cc1`, the “lipid storage change, negative = inhibition” value was 3.52% (inactive) and the cell number change was -0.805%.
As for `Cc1ccn(CC(C)C(=O)O)n1` (configuration not stated), the molecule was called inactive and the cell number change amounted to 3.92%.
